# Reference: PubChem BioAssay (Tox21)
# Inconclusive results are not listed. A call without a number means that no potency is given here. Unmarked numbers belong to inactive results. The source made the active and inactive calls. The call rests on the fitted dose curve; in most records, active means well fitted curve in the direction sought with a large enough effect in the repeat runs; inconclusive means weak or mixed curves; inactive means no such curve, though single readings can be large; an effect the other way counts as inactive or inconclusive.
# Key:
# [1] = biological target: Cytochrome P450 2D6 (Homo sapiens) (UniProt P10635); test: Cytochrome P450 Family 2 Subfamily D Member 6 (CYP2D6) small molecule antagonists: luciferase reporter qHTS assay (AID 1671196); further: nearly all actives have a fitted effect of over 50% in size; on activity change, negative = inhibition: series mostly up to about 120 µM
# Cytochrome P450 2D6 (Homo sapiens), sequence (P10635 whole entry, looked up): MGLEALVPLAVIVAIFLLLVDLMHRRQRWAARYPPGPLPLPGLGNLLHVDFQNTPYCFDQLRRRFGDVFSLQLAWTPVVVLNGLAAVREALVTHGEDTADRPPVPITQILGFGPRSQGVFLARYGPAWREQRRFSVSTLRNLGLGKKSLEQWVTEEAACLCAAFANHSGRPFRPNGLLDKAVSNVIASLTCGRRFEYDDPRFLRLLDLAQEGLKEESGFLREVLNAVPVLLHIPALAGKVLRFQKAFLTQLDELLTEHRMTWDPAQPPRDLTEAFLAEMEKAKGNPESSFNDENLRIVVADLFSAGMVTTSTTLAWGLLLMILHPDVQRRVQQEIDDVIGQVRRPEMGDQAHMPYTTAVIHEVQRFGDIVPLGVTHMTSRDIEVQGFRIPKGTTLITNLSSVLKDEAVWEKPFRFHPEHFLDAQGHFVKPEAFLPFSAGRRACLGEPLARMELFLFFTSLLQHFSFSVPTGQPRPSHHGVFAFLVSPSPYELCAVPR
# Outline: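 Quantitative HTS of Tox21 chemicals against CYP2D6 using a luminescent proluciferin substrate. After NADPH addition, 1 h room-temperature reaction; luminescence recorded 20 min post detection reagent.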
# [2] = biological target: Cytochrome P450 2C9 (Homo sapiens) (UniProt P11712); test: Cytochrome P450 Family 2 Subfamily C Member 9 (CYP2C9) small molecule antagonists: luciferase reporter qHTS assay (AID 1671198); further: nearly all actives have a fitted effect of over 50% in size; on activity change, negative = inhibition: series mostly up to about 120 µM
# Cytochrome P450 2C9 (Homo sapiens), sequence (P11712 whole entry, looked up): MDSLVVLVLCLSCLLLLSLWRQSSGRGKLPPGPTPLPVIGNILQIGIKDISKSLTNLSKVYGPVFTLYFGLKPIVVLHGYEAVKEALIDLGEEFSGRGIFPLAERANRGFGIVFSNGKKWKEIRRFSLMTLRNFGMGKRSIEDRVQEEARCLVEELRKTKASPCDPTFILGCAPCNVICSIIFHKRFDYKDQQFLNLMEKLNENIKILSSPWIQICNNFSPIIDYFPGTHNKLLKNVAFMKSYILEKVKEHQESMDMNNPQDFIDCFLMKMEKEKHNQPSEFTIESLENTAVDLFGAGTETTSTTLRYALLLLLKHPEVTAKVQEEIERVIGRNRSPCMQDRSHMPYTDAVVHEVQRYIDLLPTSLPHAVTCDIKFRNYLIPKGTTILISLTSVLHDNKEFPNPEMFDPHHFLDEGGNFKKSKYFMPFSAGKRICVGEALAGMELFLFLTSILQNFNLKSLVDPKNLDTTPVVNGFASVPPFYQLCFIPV
# Outline: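 Enzyme-substrate mix preincubated with compound 10 min at room temperature; reaction started with NADPH regeneration solution, 1 h 37C. Luminescent luciferin product read after 20 min detection reagent.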
# [3] = biological target: Cytochrome P450 3A4 (Homo sapiens) (UniProt P08684); test: Cytochrome P450 Family 3 Subfamily A Member 4 (CYP3A4) small molecule antagonists: luciferase reporter qHTS assay (AID 1671201); further: nearly all actives have a fitted effect of over 50% in size; on activity change, negative = inhibition: series mostly up to about 120 µM
# Cytochrome P450 3A4 (Homo sapiens), sequence (P08684 whole entry, looked up): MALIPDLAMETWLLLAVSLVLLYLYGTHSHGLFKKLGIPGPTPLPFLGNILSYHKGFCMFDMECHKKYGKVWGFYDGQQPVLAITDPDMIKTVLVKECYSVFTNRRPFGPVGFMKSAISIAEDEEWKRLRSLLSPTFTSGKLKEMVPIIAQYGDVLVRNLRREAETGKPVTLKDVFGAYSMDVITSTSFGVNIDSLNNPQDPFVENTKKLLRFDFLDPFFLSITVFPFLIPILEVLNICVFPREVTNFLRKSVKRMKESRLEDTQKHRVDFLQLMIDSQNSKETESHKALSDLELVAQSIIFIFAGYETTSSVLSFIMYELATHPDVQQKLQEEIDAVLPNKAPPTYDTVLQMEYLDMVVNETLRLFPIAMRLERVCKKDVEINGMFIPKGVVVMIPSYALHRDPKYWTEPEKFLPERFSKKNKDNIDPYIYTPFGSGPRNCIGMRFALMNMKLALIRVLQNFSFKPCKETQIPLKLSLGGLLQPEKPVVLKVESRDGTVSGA
# Outline: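 Inhibition of CYP3A4 is measured as loss of light: the enzyme converts a proluciferin substrate to luciferin, detected luminescently. Reaction ran 1 h at room temperature with NADPH regeneration after a 10 min compound preincubation.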
# [4] = biological target: Voltage-gated inwardly rectifying potassium channel KCNH2 (Homo sapiens) (UniProt Q12809); test: Human Ether-a-go-go-Related Gene (hERG) channel small molecule antagonists: fluorescence cell-based qHTS assay (AID 1671200); further: nearly all actives have a fitted effect of over 50% in size;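 on activity change, negative = inhibition: hERG-expressing U2OS cells given a thallium stimulus after FluxOR II dye loading; series mostly up to about 77 µM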
# Voltage-gated inwardly rectifying potassium channel KCNH2 (Homo sapiens), sequence (Q12809 whole entry, looked up): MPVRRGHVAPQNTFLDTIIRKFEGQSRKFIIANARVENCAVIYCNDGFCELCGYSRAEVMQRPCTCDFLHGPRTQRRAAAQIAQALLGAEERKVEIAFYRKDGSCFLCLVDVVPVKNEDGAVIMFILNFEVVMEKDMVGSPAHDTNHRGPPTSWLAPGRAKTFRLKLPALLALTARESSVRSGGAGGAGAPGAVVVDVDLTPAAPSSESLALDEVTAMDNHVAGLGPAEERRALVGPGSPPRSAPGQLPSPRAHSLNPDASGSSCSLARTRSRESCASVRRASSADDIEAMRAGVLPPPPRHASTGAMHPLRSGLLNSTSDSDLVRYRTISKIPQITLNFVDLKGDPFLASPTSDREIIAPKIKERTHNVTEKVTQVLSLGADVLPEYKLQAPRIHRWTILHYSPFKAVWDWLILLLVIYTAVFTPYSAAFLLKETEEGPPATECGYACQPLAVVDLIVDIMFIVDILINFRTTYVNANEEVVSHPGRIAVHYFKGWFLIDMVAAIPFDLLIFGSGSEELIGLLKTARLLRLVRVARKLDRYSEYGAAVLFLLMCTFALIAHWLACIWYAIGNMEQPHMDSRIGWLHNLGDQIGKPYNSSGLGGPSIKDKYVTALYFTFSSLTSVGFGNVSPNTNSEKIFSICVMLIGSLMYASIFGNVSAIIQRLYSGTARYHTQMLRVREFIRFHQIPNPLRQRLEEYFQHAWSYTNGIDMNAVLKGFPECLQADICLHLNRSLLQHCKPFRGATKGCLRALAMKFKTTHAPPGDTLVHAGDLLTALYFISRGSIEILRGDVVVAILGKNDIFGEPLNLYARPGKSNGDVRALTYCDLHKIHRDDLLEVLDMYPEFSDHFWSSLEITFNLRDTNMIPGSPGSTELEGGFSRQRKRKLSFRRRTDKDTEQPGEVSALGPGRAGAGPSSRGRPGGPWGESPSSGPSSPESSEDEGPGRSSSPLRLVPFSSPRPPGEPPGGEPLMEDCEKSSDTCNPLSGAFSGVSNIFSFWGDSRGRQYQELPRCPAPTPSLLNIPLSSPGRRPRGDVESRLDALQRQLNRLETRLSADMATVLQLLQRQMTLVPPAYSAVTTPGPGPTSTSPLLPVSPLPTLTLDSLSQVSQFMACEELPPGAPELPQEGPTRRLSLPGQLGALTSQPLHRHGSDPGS
# Outline: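 Quantitative HTS in hERG-U2OS cells: thallium entry through the channel reports activity, read as continuous 480/540 nm fluorescence over 2 min after stimulus addition.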
# [5] = biological target: Cytochrome P450 1A2 (Homo sapiens) (UniProt P05177); test: Cytochrome P450 Family 1 Subfamily A Member 2 (CYP1A2) small molecule antagonists: luciferase reporter qHTS assay (AID 1671199); further: nearly all actives have a fitted effect of over 50% in size; on activity change, negative = inhibition: series mostly up to about 120 µM
# Cytochrome P450 1A2 (Homo sapiens), sequence (P05177 whole entry, looked up): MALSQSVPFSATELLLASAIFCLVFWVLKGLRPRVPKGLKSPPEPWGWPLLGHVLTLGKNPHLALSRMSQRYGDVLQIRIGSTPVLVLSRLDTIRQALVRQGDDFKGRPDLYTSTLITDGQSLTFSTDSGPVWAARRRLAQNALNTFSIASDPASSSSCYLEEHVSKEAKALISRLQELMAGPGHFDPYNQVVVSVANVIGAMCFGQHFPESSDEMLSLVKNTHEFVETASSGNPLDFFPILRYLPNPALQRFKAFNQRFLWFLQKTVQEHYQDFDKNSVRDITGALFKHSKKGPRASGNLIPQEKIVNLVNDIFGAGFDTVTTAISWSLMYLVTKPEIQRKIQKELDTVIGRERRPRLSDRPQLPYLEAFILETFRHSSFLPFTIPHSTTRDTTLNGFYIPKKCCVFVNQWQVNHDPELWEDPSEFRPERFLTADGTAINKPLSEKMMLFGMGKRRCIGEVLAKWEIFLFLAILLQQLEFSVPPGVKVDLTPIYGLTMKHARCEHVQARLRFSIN
# Outline: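 Quantitative high-throughput format using the P450-Glo CYP1A2 system. Reaction initiated by NADPH regeneration solution, 1 h at room temperature, then stopped with detection reagent; luminescence measured 20 min later.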
# [6] = biological target: Cytochrome P450 2C19 (Homo sapiens) (UniProt P33261); test: Cytochrome P450 Family 2 Subfamily C Member 19 (CYP2C19) small molecule antagonists: luciferase reporter qHTS assay (AID 1671197); further: nearly all actives have a fitted effect of over 65% in size; on activity change, negative = inhibition: series mostly up to about 120 µM
# Cytochrome P450 2C19 (Homo sapiens), sequence (P33261 whole entry, looked up): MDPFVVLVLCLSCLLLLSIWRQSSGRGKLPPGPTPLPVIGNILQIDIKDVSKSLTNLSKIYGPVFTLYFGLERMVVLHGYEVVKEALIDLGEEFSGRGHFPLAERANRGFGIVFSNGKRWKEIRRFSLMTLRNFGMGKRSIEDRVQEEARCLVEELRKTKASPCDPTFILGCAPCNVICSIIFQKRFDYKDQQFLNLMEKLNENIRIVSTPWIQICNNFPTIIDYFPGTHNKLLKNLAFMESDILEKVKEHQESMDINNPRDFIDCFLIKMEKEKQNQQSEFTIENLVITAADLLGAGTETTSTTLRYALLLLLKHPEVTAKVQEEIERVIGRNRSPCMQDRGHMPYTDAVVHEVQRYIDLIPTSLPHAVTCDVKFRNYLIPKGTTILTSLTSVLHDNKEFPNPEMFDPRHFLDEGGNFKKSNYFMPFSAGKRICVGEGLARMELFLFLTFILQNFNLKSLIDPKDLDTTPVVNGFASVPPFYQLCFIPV
# Outline: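 Compounds were tested on CYP2C19 activity via proluciferin conversion to luciferin. The 37C, 1 h reaction followed NADPH addition; detection reagent stopped it.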
# Potency means the concentration at half of the fitted maximal effect.
compound,measurement,setting,value
Cc1ccc(C(=O)C(=O)O)cc1C,Potency,[1],inactive
same,Potency,[2],inactive
same,Potency,[3],inactive
CC(=O)c1ccc(OCC(=O)N2CCCCC2)cc1,Potency,[1],inactive
same,Potency,[2],inactive
same,Potency,[4],inactive
same,Potency,[3],inactive
COc1ccc(OC)c(NC(=O)CC(C)=O)c1,Potency,[1],31.7 µM (active)
same,Potency,[2],31.7 µM (active)
same,Potency,[3],22.4 µM (active)
Cc1ccccc1C(=O)N1CC/C(=N\OS(=O)(=O)O)c2ccc(Cl)cc21,Potency,[1],inactive
same,Potency,[2],4.36 µM (active)
same,Potency,[4],inactive
CCc1nccnc1C,Potency,[1],inactive
same,Potency,[2],inactive
same,Potency,[4],inactive
same,Potency,[3],inactive
O=C(O)c1ccccc1C(=O)Nc1ccc(S(=O)(=O)Nc2nccs2)cc1,Potency,[1],inactive
same,Potency,[2],inactive
same,Potency,[5],inactive
same,Potency,[4],inactive
same,Potency,[3],inactive
CC(C)CCCCCCOC(=O)C1CCCCC1C(=O)OCCCCCCC(C)C (centres undefined),Potency,[1],inactive
same,Potency,[5],inactive
same,Potency,[4],inactive
CCOC(=O)CCc1ccccc1,Potency,[1],inactive
same,Potency,[2],inactive
same,Potency,[4],inactive
same,Potency,[3],inactive
CCCCCN(CCCOC)C(=O)C(CCC(=O)O)NC(=O)c1ccc(Cl)c(Cl)c1 (centres undefined),Potency,[1],inactive
same,Potency,[2],13.8 µM (active)
same,Potency,[5],30.9 µM (active)
same,Potency,[4],inactive
same,Potency,[3],inactive
C=C(C)C(=O)OC,Potency,[1],inactive
same,Potency,[2],inactive
same,Potency,[5],inactive
same,Potency,[4],inactive
same,Potency,[3],inactive
CCCCC/C=C/CC(=O)OC,Potency,[1],inactive
same,Potency,[2],inactive
same,Potency,[4],inactive
same,Potency,[3],inactive
OC(CCN1CCCCC1)(c1ccccc1)c1ccccc1,Potency,[1],1.38 µM (active)
same,Potency,[2],inactive
same,Potency,[5],inactive
same,Potency,[4],9.52 µM (active)
same,Potency,[3],inactive
CN(C)CCCNCCC#N,Potency,[1],inactive
same,Potency,[2],inactive
same,Potency,[4],inactive
same,Potency,[3],inactive
OC[C@@H](O)[C@H](O)[C@@H](O)[C@@H](O)CO,Potency,[1],inactive
same,Potency,[2],inactive
same,Potency,[4],inactive
same,Potency,[3],inactive
CCOC(=O)C(=O)c1csc(NC=O)n1,Potency,[6],inactive
same,Potency,[2],inactive
same,Potency,[5],19.5 µM (active)
same,Potency,[4],inactive
same,Potency,[3],inactive
O=C(O)c1ccccc1C(=O)OCc1ccccc1,Potency,[6],inactive
same,Potency,[5],inactive
same,Potency,[4],inactive
same,Potency,[3],inactive
Cc1nc([N+](=O)[O-])cn1-c1ccc([N+](=O)[O-])cc1,Potency,[6],inactive
same,Potency,[2],inactive
same,Potency,[4],inactive
same,Potency,[3],inactive
O=S(=O)(O)c1cc(O)ccc1O,Potency,[4],inactive
CC(=O)N1CCN(c2ccc(O)cc2)CC1,Potency,[4],inactive
same,Potency,[3],inactive
CCOC(=O)CC#N,Potency,[6],39.5 µM (active)
same,Potency,[3],inactive
COc1ccc(NS(=O)(=O)c2ccc(N)cc2)nn1,Potency,[4],inactive
O=CO,"activity change, negative = inhibition",[4],-0.636% [at 6.97 µM]
CC(Cl)COP(=O)(OCC(C)Cl)OCC(C)Cl (centres undefined),Potency,[1],inactive
same,Potency,[4],inactive
same,Potency,[3],inactive
CC1CCC(C(C)(C)S)C(=O)C1 (centres undefined),Potency,[2],39.9 µM (active)
same,Potency,[4],inactive
CCOc1ccc(NC(=O)OC(C)C)cc1OCC,Potency,[6],71 µM (active)
same,Potency,[2],inactive
same,Potency,[5],5.03 µM (active)
same,Potency,[4],inactive
same,Potency,[3],inactive
CN[C@@H]1[C@@H](O)[C@@H](O[C@@H]2[C@H](O)[C@H](O[C@H]3OC(CN)=CC[C@H]3N)[C@@H](N)C[C@H]2N)OCC1(C)O (some centres undefined),Potency,[4],inactive
CCCCCCCCCCCCCCCC(=O)NCCO,Potency,[4],inactive
C=CCOc1c(Br)cc(Br)cc1Br,Potency,[6],7.96 µM (active)
same,Potency,[2],8.94 µM (active)
same,Potency,[5],2.83 µM (active)
same,Potency,[4],inactive
Oc1ccccc1Cc1ccccc1O,Potency,[6],10 µM (active)
same,Potency,[2],39.9 µM (active)
same,Potency,[4],inactive
C=CCOC(=O)c1ccc(C(=O)OCC=C)c(C(=O)OCC=C)c1,Potency,[6],0.159 µM (active)
same,Potency,[2],0.399 µM (active)
same,Potency,[4],inactive
same,Potency,[3],1.78 µM (active)
C[C@H](CCC(=O)NCC(=O)O)[C@H]1CC[C@H]2[C@@H]3[C@H](O)C[C@@H]4C[C@H](O)CC[C@]4(C)[C@H]3C[C@H](O)[C@]12C,Potency,[1],inactive
same,Potency,[5],inactive
same,Potency,[4],inactive
same,Potency,[3],inactive
Cc1ccc2c(c1)c1c3n2CCNC3CCC1 (centres undefined),Potency,[4],inactive
CCS(=O)(=O)CCn1c([N+](=O)[O-])cnc1C,Potency,[4],inactive
CC(C)COC(=O)/C=C/c1ccccc1,Potency,[1],inactive
same,Potency,[5],28.3 µM (active)
same,Potency,[3],inactive
C1CCN2C[C@@H]3C[C@@H](CN4CCCC[C@@H]34)[C@H]2C1,Potency,[4],inactive
C=COCCOCCOC=C,Potency,[6],inactive
same,Potency,[2],inactive
same,Potency,[4],inactive
same,Potency,[3],inactive
CCCCCCCCCOCC1CO1 (centres undefined),Potency,[6],52.2 µM (active)
same,Potency,[2],82.8 µM (active)
same,Potency,[4],inactive
C=CCOCC(O)CCl (centres undefined),Potency,[1],inactive
same,Potency,[4],inactive
same,Potency,[3],inactive
CC1=NN(c2ccc(S(=O)(=O)O)cc2)C(=O)C1N=Nc1ccccc1 (centres undefined),Potency,[1],inactive
same,Potency,[5],inactive
same,Potency,[3],inactive
CCN(CC)C(=O)C1CN2CCc3cc(OC)c(OC)cc3C2CC1OC(C)=O (centres undefined),Potency,[6],inactive
same,Potency,[2],inactive
same,Potency,[5],inactive
Nc1ccc(C(=O)OCC(O)CO)cc1 (centres undefined),Potency,[1],inactive
same,Potency,[4],inactive
CCN(Cc1cccc(S(=O)(=O)O)c1)c1ccccc1,Potency,[2],17.8 µM (active)
same,Potency,[5],inactive
same,Potency,[4],inactive
same,Potency,[3],inactive
CC1=CC[C@H](CC=O)C1(C)C,Potency,[1],inactive
same,Potency,[4],inactive
same,Potency,[3],63.3 µM (active)
CCCO,Potency,[2],inactive
same,Potency,[3],inactive
c1ccc(CNc2ncnc3nc[nH]c23)cc1,Potency,[4],inactive
CCC(=O)OCCC(C)CCC=C(C)C (centres undefined),Potency,[2],25.2 µM (active)
same,Potency,[5],39.9 µM (active)
same,Potency,[4],inactive
same,Potency,[3],12.6 µM (active)
CN=C(NC#N)NCCSCc1csc(N=C(N)N)n1,Potency,[4],inactive
O=C(COCCOCCOCC(=O)Nc1c(I)cc(I)c(C(=O)O)c1I)Nc1c(I)cc(I)c(C(=O)O)c1I,Potency,[2],inactive
same,Potency,[4],inactive
same,Potency,[3],inactive
CCN(CCC#N)c1ccccc1,Potency,[6],8.94 µM (active)
same,Potency,[4],inactive
same,Potency,[3],inactive
CN(C1CCCCC1)S(=O)(=O)c1ccccc1N,Potency,[6],3.17 µM (active)
same,Potency,[2],6.33 µM (active)
same,Potency,[4],inactive
Cc1nc2ccccc2c(=O)o1,Potency,[4],inactive
same,Potency,[3],inactive
Cc1ncc([N+](=O)[O-])n1CC(O)CCl (centres undefined),Potency,[4],inactive
